Shown are actives, neighbours in structure and some others; about 10% of the full set was active somewhere.
G9a inh – inhibitors of human histone lysine methyltransferase G9a; Q96KQ7; Potency, µM (titrated, usually from 102 µM), inactives show at the highest dose activity, negative = inhibition, hits mostly inhibitors; 350,000 tested, 8.8% active; AID 504332; G9a H3K9 monomethylation, AlphaScreen, 2 h; further: on the % scale 0 is the no-effect control and ±100 the full control effect; nearly all actives have a fitted effect of over 75% in size
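AlphaScreen detection with an anti-monomethyl H3K9 antibody quantified product after a 2 h room-temperature reaction containing 500 nM biotinylated H3K9 peptide, 20 µM SAM and 20 nM enzyme, which had been preincubated 15 min with compound.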
JMJD2A Tudor – inhibitors of human JMJD2A Tudor domain; O75164; AlphaScreen JMJD2A-Tudor / H3K4me3 peptide binding; Potency, µM (highest dose often 114 µM), for the others: at the highest dose activity change, negative = inhibition, most hits filed as inhibitors; 390,000 tested, 4.4% active; further: on the % scale 0 is the no-effect control and ±100 the full control effect; nearly all actives have a fitted effect of over 50% in size
BAZ2B inh – inhibitors of human BAZ2B bromodomain; Potency, µM (top dose mostly 114 µM), for the others: top-dose activity change, negative = inhibition, actives largely listed as inhibitors; AlphaScreen BAZ2B-H3K14Ac peptide displacement; Q9UIF8; 360,000 tested, 4.4% active; further: on the % scale 0 is the no-effect control and ±100 the full control effect; nearly all actives have a fitted effect of over 60% in size
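Complex of BAZ2B and biotin-H3K14Ac (50 nM apiece) forms over 30 min at RT, then faces library compounds up to 110 uM for another 30 min; AlphaScreen beads added, 20 min dark incubation, luminescence read.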
GLS inhibitor – inhibitors of human glutaminase (GLS); GLS enzymatic activity, qHTS titration; O94925; AID 624170; 410,000 tested, 0.21% active; Potency, µM (doses to about 45.5 µM), inactives show top-dose activity change, negative = inhibition, most hits filed as inhibitors; further: on the % scale 0 is the no-effect control and ±100 the full control effect
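hKGA; 45 mM KH2PO4 pH 8.2 + 0.02% Tween-20; cpd via pin tool; 1 mM Gln soln; GluOx/HRP/Amplex Red; RT 30 min; fluor. t0 & final.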
HP1b binding inh – inhibitors of HP1-beta chromodomain binding to methylated histone tails; AID 540317; AlphaScreen HP1-beta / biotin-H3K9me3 peptide binding; Potency, µM (doses to about 114 µM), inactives show at the top dose activity change, negative = inhibition, most hits filed as inhibitors; P83916; 390,000 tested, 0.56% active; further: nearly all actives have a fitted effect of over 70% in size
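Compound inhibition of the preformed complex between 50 nM HP1-beta and 50 nM biotinylated H3K9me3 peptide was read by AlphaScreen. Buffer was PBS pH 7.4 with 0.01% Tween-20. Incubations ran 30 min at room temperature, with 10 ug/mL donor/acceptor beads.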
Numbers without * were called inactive; ? = inconclusive; . = no result given; [ ] = another dose, or the depositor's remark. The call rests on the fitted dose curve; in most records, active means well fitted curve in the direction sought with a large enough effect; inconclusive means small, poorly fitted or top-dose-only effect, or another doubt; inactive means no such curve, though single readings can be large; an effect the other way counts as inactive or inconclusive. Potency means the concentration at half of the fitted maximal effect.

SMILES | G9a inh | JMJD2A Tudor | BAZ2B inh | GLS inhibitor | HP1b binding inh
O=C(CCCSc1nc2ccccc2s1)NCc1ccco1 | 79µM* | -11% | -1% | 7% | 0%
CN1c2ccccc2C(=O)NC1c1ccc(Cl)cc1 (stereo unspecified) | 45µM* | -6% | -6% | -2% | 24%
O=C(NCCCc1nc2ccccc2n1Cc1cccc(Cl)c1)C1CCCCC1 | 3%[59 µM] | -3% | -1% | 7% | 29%
O=C(NCc1ccco1)c1ccc(COc2ccccc2Cl)cc1 | ? | 56µM* | -3% | 11% | -24%
N#Cc1ccc(Oc2cccnc2)cc1C#N | -3%[59 µM] | 5% | 1% | -1% | 50%
Clc1ccc(Cc2noc(CN3CCN(c4ccccc4)CC3)n2)c(Cl)c1 | 7%[12.7 µM] | -18% | -6% | 0% | 34%
CC(Sc1nnc(COc2ccc(Cl)cc2)o1)C(=O)Nc1ccc(N2CCOCC2)cc1 (stereo unspecified) | 35µM* | -11% | 13% | 9% | 19%
COc1ccccc1Nc1c2c(nc3ccc(NC(=O)/C=C/c4cccc(OC)c4OC)cc13)CCCC2 | 11µM* | ? | ? | 7% | -6%
CCN(CC)C(=O)c1cnn(-c2ccc(F)cc2)c1-n1cccc1 | 1%[59 µM] | 7% | -16% | 5% | 30%
COC(=O)C(Cc1ccc(OC(=O)c2ccc(C)cc2)cc1)N1Cc2ccccc2C1=O (stereo unspecified) | -3%[59 µM] | -13% | -3% | 2% | 28%
CC1S/C(=N/N=C/c2cccs2)NC1=O (stereo unspecified) | 20% | -29% | 8% | -1% | 31%
CC1C(=O)N2CCCc3cc(S(=O)(=O)N4CCC(C(N)=O)CC4)cc1c32 (stereo unspecified) | 13µM* | -13% | ? | -22% | 61%
COc1ccc(C(=O)/C=C(\C)Nc2ccc3c(c2)OCO3)cc1 | 71µM* | 28µM* | 50µM* | 19% | ?
COc1ccc(N=Cc2ccc(N(CCC#N)CCC#N)cc2)cc1 | . | -35% | . | 14% | 19%
COc1ccc(CCNC(=O)CCN2C(=O)C(C)Oc3ccc(C)cc32)cc1OC (stereo unspecified) | 66%[12.7 µM] | 0% | 1% | -7% | 49%
Cc1cc(N2CCCC2)ccc1NC(=O)CN1C(=O)NC(C)(c2ccccc2)C1=O (stereo unspecified) | . | ? | 25µM* | ? | -14%[57 µM]
O=[N+]([O-])c1ccc(Cl)c(/C=N/N2CCN(c3ccccc3)CC2)c1 | 32µM* | 10µM* | 11µM* | 3% | ?
O=c1c(N2CCOCC2)coc2ccccc12 | 3.5µM* | -10% | -12% | -2% | 91%
Cc1c(NC(=O)c2ccc3c(c2)C(=O)N(CC2CCCO2)C3=O)cccc1C(=O)O (stereo unspecified) | ? | 3% | 5% | 2% | 15%
Clc1ccc(CNc2ncccn2)cc1 | -6% | 5% | -17% | -21% | 27%
O=C(O)CC(CC(=O)Nc1nncs1)c1ccccc1 (stereo unspecified) | -3%[12.7 µM] | -8% | -7% | 9% | 13%
Cc1onc(-c2ccccc2Cl)c1C(=O)NCc1ccco1 | -4%[59 µM] | ? | ? | 10µM* | 26%

Screens (PubChem)
